Measured values published in PubChem BioAssay (NCI).
The panel holds about 79,000 compounds, 15% with a hit somewhere; the sample as a whole holds those more often. The source made the active and inactive calls. Cut-off read from the data, not from the text of the source: active = growth inhibition above about 70%; inactive = the rest.

Assay: NCI Yeast Anticancer Drug Screen. Data for the rad18 strain (AID 177)
Conditions: S. cerevisiae rad18 mutant growth inhibition, active compounds read high
Experimental: Growth inhibition of yeast strains with defined genetic alterations is measured as a screen for potential anti-cancer activity. Selected strains with alterations in DNA damage repair or cell cycle control were exposed to compounds and growth inhibition was measured relative to vehicle treated controls. The strain used in this assay is rad18

| Structure (SMILES) | growth inhibition (at 1.2 µM) | growth inhibition (at 3.7 µM) | growth inhibition (at 11.0 µM) | growth inhibition (at 33.0 µM) | growth inhibition (at 100.0 µM) |
| --- | --- | --- | --- | --- | --- |
| Cc1cccc(/C=N/NC(=S)NC2CCCCC2)n1 | -5% (inactive) | -4% (inactive) | 3% (inactive) | 20% (inactive) | 19% (inactive) |
| Cc1ccc([N+](=O)[O-])c2c(NCCC[N+](C)(C)[O-])c3ccccc3nc12 | 22% (inactive) | 76% (active) | 90% (active) | 94% (active) | 94% (active) |
| CCN(CC)CCC(=O)Nc1ccc2sc3ccccc3c(=O)c2n1 | -5% (inactive) | -4% (inactive) | -1% (inactive) | -1% (inactive) | 9% (inactive) |
| CCOC(=O)/C(=C\c1cccc(C)c1)C(C)=O | 3% (inactive) | 12% (inactive) | 65% (inactive) | 89% (active) | 98% (active) |
| CC12CCC(CC(=O)/C1=C(/Br)I)C2(C)C (stereo not given) | 3% (inactive) | 10% (inactive) | 31% (inactive) | 39% (inactive) | -1% (inactive) |
| CCN(CC)CCNc1ccc2nc(C)n3c4ccc(O)cc4c(=O)c1c23 | 0% (inactive) | 0% (inactive) | -4% (inactive) | -13% (inactive) | -22% (inactive) |
| Cc1cccc2c1C1c3c(C)cccc3C(CC(=O)O)CC1CC2 (stereo not given) | 11% (inactive) | 69% (inactive) | 98% (active) | 95% (active) | 88% (active) |
| O=C1Oc2ccccc2C(=O)/C1=C/N1C(=O)N/C(=C\c2ccccc2Br)C1=O | -1% (inactive) | 1% (inactive) | 6% (inactive) | 51% (inactive) | 94% (active) |
